Assay outcomes: PubChem BioAssay, several laboratories
ANO1 activ: activators or potentiators of mouse TMEM16A chloride channel; Q8BHY3; HEK293 TMEM16A/YFP-H148Q/I152L, iodide quench fluorescence; stronger effect = lower value; B-score at 10 µM; 0.3% of 340,000 active;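 active = fluorescence-ratio B-score plate-corrected deviation score at least 3 library SD below zero, with starting fluorescence score within 5 deviations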;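 also: channel opened by trigger with iodide after compound preincubation; score built on the fluorescence ratio of max minus min over baseline; more negative score means more quench and so TMEM16A activation or potentiation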
Target sequence (Q8BHY3 whole entry, looked up): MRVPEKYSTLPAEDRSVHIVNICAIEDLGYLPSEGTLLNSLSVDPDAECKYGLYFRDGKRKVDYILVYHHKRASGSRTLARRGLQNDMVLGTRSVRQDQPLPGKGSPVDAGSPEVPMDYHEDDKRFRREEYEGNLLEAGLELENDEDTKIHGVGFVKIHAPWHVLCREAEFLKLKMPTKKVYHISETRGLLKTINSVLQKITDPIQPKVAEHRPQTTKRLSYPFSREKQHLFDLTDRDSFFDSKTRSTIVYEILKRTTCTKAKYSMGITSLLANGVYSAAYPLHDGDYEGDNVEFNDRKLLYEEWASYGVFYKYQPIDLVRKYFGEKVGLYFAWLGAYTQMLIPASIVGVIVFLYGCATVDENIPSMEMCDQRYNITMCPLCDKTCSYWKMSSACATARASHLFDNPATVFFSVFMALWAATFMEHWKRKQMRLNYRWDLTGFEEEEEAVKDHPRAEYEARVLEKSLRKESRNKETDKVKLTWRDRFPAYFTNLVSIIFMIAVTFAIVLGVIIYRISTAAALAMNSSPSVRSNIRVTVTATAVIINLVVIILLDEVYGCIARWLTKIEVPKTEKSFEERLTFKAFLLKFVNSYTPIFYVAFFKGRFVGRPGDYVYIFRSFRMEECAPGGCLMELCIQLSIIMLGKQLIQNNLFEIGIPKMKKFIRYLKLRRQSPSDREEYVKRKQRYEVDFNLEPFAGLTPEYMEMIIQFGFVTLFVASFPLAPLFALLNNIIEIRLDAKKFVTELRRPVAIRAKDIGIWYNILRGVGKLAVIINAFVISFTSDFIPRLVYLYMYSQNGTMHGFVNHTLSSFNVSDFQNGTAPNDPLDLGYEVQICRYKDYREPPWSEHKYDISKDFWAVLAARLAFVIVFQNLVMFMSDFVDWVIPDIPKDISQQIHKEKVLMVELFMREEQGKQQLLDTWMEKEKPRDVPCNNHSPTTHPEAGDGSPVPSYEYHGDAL
NTR1 agonist: activates human neurotensin receptor 1; AID 493036; activation, % at 20 µM; 0.17% of 330,000 active; NTR1-U2OS beta-arrestin-GFP spot imaging, agonist mode;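 active = activation at or above 40% of the spot to cytoplasm intensity ratio, with at least 20 cells analyzed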;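 also: 0% = DMSO without peptide and 100% = 100 nM NTR1 peptide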
MEKK3 PB1 HTS: MEKK3-MEK5 PB1 interaction, increase or decrease. bead-based flow cytometry, Alexa488-MEK5 binding to MEKK3; actives lie on both sides; 0 = blocked by unlabeled MEK5, 100 = vehicle. binding response (% of control), % at 10 µM. AID 1529. Q99759. 1.4% of 290,000 active;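 active = binding response more than 3 SD above or below the average of its plate-row segment, actives on both sides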;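 also: Alexa488 bead fluorescence after subtracting the streptavidin-only scavenger bead signal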
TMEM16A inh: mouse TMEM16A channel inhibition, primary screen; 1.2% of 310,000 active; normalized B-score (activity score, 25-100; higher = stronger inhibition) at 10 µM; HEK293 TMEM16A/YFP iodide influx fluorescence, ionomycin;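 active = ratio plate-corrected score three or more library SD toward inhibition, starting fluorescence score within five deviations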;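 also: score derived from kinetic fluorescence span divided by baseline fluorescence per well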
MEKK2 mut-MEK5: signal of MEK5 binding to mutant human MEKK2 PB1 domain; bead flow cytometry, Alexa488-MEK5 binding to MEKK2 mutant; percent response, % at 10 µM; 0.35% of 290,000 active; AID 1530; in the data active = percent response above about 24%, passing the limit was not always enough
MEKK2wt PB1 HTS: raises or lowers MEK5 binding to wildtype human MEKK2 PB1 domain; Q9Y2U5; bead flow cytometry, Alexa488-MEK5 binding to MEKK2 WT; actives lie on both sides; binding response (% of control), % at 10 µM; 1.1% of 290,000 active; in the data active = binding response below about 67% or above about 130%
* = called active by the depositor; i = inactive; nt = not tested or not shown; [ ] = dose if it differs, or a comment. An excerpt weighted towards active compounds, which were near 3.4% of everything screened.

SMILES	ANO1 activ	NTR1 agonist	MEKK3 PB1 HTS	TMEM16A inh	MEKK2 mut-MEK5	MEKK2wt PB1 HTS
O=C1C=C(/C=C/C2C=CC=CC2)C[C@@H](c2ccc(Cl)cc2)C1 (some centres undefined)	-9.8*	5	nt	nt	nt	nt
CCOC(=O)C1=C(C)NC(C)=C(C(=O)OCC)C1c1ccccc1/C=C/C(=O)OC(C)(C)C	nt	47*	103	i	4	114
Cc1ccc(S(=O)(=O)NCC(C)n2nc(C)cc2C)cc1 (centres undefined)	i	0	98	i	3	104
O=C(O)CC1=C(O)C(=O)N(c2ccccc2)C1c1ccc(Br)cc1 (centres undefined)	-13*	0	101	i	2	96
COc1ccc(-c2nn(-c3ccccc3)cc2C(=O)N/N=C/c2ccc([N+](=O)[O-])o2)cc1	-6.9*	24	105	i	-1	94
C=CCSC1=C(C#N)C2(CCCCC2)C(C#N)C(=O)N1 (centres undefined)	i	-1	102	i	-1	98
O=c1c(Cc2ccc(Cl)cc2Cl)c(O)ccn1Cc1ccc(Cl)cc1	i	3	104	100*	5	103
CC(C(=O)Nc1ccc(N(C)C)cc1)N1C(=O)c2ccccc2S1(=O)=O (centres undefined)	i	-1	nt	i	nt	nt
O=C1CCN(c2ncccc2[N+](=O)[O-])CC1	-4.9*	2	100	i	1	97
O=C(CSc1nnc(-c2ccccc2)o1)NC1CCS(=O)(=O)C1 (centres undefined)	i	2	100	i	-1	109
N#CCCN=C(NS(=O)(=O)c1ccccc1)c1ccccc1	i	-1	105	i	10	105
Cc1cc(C)cc(NC(=S)N(Cc2ccc(Br)cc2)Cc2ccc(C(=O)O)cc2)c1	i	0	100	25*	-4	92
COc1ccc(OCCN2CCN(C(=O)c3ccc(OC(F)F)c(OC)c3)CC2)cc1	i	0	104	i	-1	99
COc1cc(NS(=O)(=O)c2ccc(C)cc2)ccc1-n1cnnn1	i	0	103	i	0	102
O=C1CC(O)(C(F)F)Oc2ccc3ccccc3c21 (centres undefined)	i	2	99	i	-5	98
CCNc1ccc(C(=O)OCC)cc1NC(=O)c1cccc(N(C)C)c1	i	2	97	i	-2	95
N#Cc1c(NC(=O)c2ccccc2Cl)n(Cc2ccccc2)c2nc3ccccc3nc12	i	nt	95	100*	3	94
O=C(Nc1ccc(Cl)c([N+](=O)[O-])c1)C(Sc1ccccc1)c1ccccc1 (centres undefined)	i	15	95	100*	0	127
CCOC(=O)N1CCN(c2nc(-c3ccc(Cl)cc3)cs2)CC1	i	2	103	i	4	104
COc1ccc(Cl)cc1NC(=O)COC(=O)CNC(=O)c1ccc([N+](=O)[O-])c(C)c1	i	0	95	i	0	100
CCn1c(SCC(=O)Nc2nc(-c3ccccc3)cs2)nnc1-c1ccccc1	i	3	86	i	-6	83
Cc1nn(C)cc1/C=N/NC(=O)C(C)(C)Oc1ccc(Cl)cc1	i	-2	89	i	-10	85
N/C(=N/O)C(c1ccccc1)c1ccccc1	i	0	94	i	-3	92
COc1cc(OC)cc(C(=O)Nc2ccc3c(c2)COC3=O)c1	i	0	121	i	9	113
CCC(OC(=O)c1nsc(Cl)c1Cl)C(=O)NC(C)(C)C (centres undefined)	i	7	104	i	18	12*
SMILES	ANO1 activ	NTR1 agonist	MEKK3 PB1 HTS	TMEM16A inh	MEKK2 mut-MEK5	MEKK2wt PB1 HTS
O=C(Cc1ccc(F)cc1)N/N=C/c1ccccn1	i	-2	106	i	5	106
O=C(NCc1ccccc1)c1cccc(COc2ccc(Cl)cc2)c1	i	-4	108	25*	3	112
CC(C)(C)c1nnc2sc(SCC(=O)N3CCCc4ccccc43)nn2c1=O	i	5	104	i	5	100
OCC(Cc1ccc2c(c1)OCO2)C(CO)Cc1ccc2c(c1)OCO2 (centres undefined)	i	5	114	i	9	112
Cc1ccc2nc(N3CCN(C(=O)CCCC(=O)O)CC3)nc(-c3ccccc3)c2c1	i	-1	110	i	8	108
Cc1cc2cc(CNC(=O)c3ccc(Br)o3)ccc2[nH]1	i	-3	68	i	1	53*[inhibitor]
S=C(Nc1ccccc1Cl)N(Cc1ccccc1)Cc1ccccn1	i	4	107	i	4	102
O=C(Nc1nnc(-c2ccncc2)o1)c1ccccc1	i	0	124	i	17	108
O=C(COc1ccccc1)NNC(=S)NC(=O)c1ccc(Cl)cc1Cl	nt	-2	105	25*	4	103
COc1ccc(C(CNC(=O)c2oc3cc(C)c(Cl)cc3c2C)N2CCCCC2)cc1 (centres undefined)	i	6	108	i	37*	169*
Cc1[nH]c2ccc(C(=O)NCCCN3CCCCCC3)cc2c1C	i	1	107	i	27*	173*
CCn1c(C)c(C)c2cc(C(=O)NCCN3CCCCCC3)ccc21	i	1	105	i	19	145*
CN1CCN(CCCNC(=O)c2ccc(/C=C3\Oc4ccccc4N(Cc4ccccc4F)C3=O)cc2)CC1	i	16	104	i	29*	159*
CC(NCC(=O)Nc1cc(S(=O)(=O)N2CCCCCC2)ccc1Cl)c1ccccc1 (centres undefined)	i	2	102	100*	0	101
CSc1nc(N)c(C(=O)NC2CCCCC2)s1	i	0	104	i	5	98
CCCc1ccc(OCc2ccc(C(=O)N3CCSCC3)o2)cc1	i	2	103	25*	0	105
Cc1[nH]n(-c2ncc(-c3ccc(Cl)cc3)s2)c(=O)c1C(c1ccc(Cl)cc1)C(C#N)C#N (centres undefined)	i	5	104	100*	-2	97
CC(=O)Nc1ccc(S(=O)(=O)N2c3ccccc3C(C)=CC2(C)C)cc1	i	0	97	i	-5	92
COc1cc(CN2CCN(c3cccc(C)c3C)CC2)cc([N+](=O)[O-])c1O	i	-2	91	i	242*	212*
Cc1cc(C)cc(C(=O)Nc2ccncc2)c1	i	2	101	i	-1	104
COc1ccc(N=c2scc(-c3ccc(S(=O)(=O)N4CCOCC4)cc3)n2CCCO)cc1	nt	nt	2.0*[inhibitor]	nt	-36	3.0*[inhibitor]
Cc1ccccc1NS(=O)(=O)c1ccc(NC(=O)N2CCCCC2)cc1	i	-1	99	i	-1	98
COCCNC(=O)c1cnn2c(C(F)(F)F)cc(-c3ccc(C)cc3)nc12	-5.2*	5	100	i	-8	88
O=C1Nc2ccc(Cl)cc2[C@@](C#CC2CC2)(C(F)(F)F)O1	nt	12	116	100*	4	108
